Cruzain noTriton: cruzain (T. cruzi) inhibition without detergent. P25779. purified cruzain, Z-FR-AMC fluorescence, no detergent. Potency, µM, inactives show max response, negative = inhibition, most hits filed as inhibitors. actives 2.3% (n = 200,000). AID 1476;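 note: plate controls were enzyme without inhibitor for no effect and buffer without enzyme for full effect; nearly all actives have a fitted effect of over 40% in size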
Target sequence (P25779 123-467 limits assumed): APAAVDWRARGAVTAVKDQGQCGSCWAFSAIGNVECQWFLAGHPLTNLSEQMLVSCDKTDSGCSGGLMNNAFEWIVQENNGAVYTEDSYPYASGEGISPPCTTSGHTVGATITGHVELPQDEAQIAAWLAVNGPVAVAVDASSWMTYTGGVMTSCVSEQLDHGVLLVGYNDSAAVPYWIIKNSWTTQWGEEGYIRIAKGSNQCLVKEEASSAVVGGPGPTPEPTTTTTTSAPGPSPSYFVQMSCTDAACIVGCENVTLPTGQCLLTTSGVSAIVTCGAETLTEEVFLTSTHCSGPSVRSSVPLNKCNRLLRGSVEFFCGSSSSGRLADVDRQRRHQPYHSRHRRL
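Detergent-free condition (0.00005% Triton X-100) in acetate buffer pH 5.5 with DTT. 1.5 nM enzyme and compound were pre-mixed 15 min, then 2 uM Z-FR-AMC substrate added; reaction progress from fluorescence change between first and third reads (60 s).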
Cruzain Triton: cruzain (T. cruzi) inhibition with detergent; purified cruzain, Z-FR-AMC fluorescence, 0.01% Triton; Potency, µM, without a hit: max response, negative = inhibition, actives largely listed as inhibitors; actives 0.43% (n = 200,000);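 note: plate controls were neutral wells for no effect and buffer without enzyme for full effect; nearly all actives have a fitted effect of over 40% in size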
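Compounds were screened in titration against cruzain (1.5 nM) with 0.01% Triton X-100 to counter colloidal aggregation. Activity was the AMC fluorescence increase over 60 s after adding 2 uM Z-FR-AMC at pH 5.5.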
* hit, by the source's call; ? = inconclusive. Rows were chosen to be rich in hits. Some 2.4% of all compounds tested hit in one or more screens of this group. Calls come from the whole dose curve; as a rule, active = well fitted curve in the direction sought with a large enough effect; inconclusive = small, poorly fitted or top-dose-only effect, or another doubt; inactive = no such curve, though single readings can be large; an effect the other way counts as inactive or inconclusive. Potency is the fitted concentration of half-maximal effect.

SMILES	Cruzain noTriton	Cruzain Triton
Cc1cccc(Cl)c1NC[C@H](O)CN1CCN(C)CC1	-4.6%	-0.6%
[Cl-].[Cl-].[Hg+2]	-8.1%	0.8%
c1ccc(-c2ccc(C3=Nn4c(nnc4-c4cc(-c5ccccc5)n[nH]4)SC3)cc2)cc1	3.16µM*	1.1%
O=C(Nc1nc2c(s1)CCCC2)c1ccc(S(=O)(=O)N2CCCc3ccccc32)cc1	?	-1.6%
CC1=C(c2ccc(C)cc2)S(=O)(=O)N(Cc2ccc(C(=O)Nc3ccccc3C)cc2)C1=O	?	-3.6%
CC(=O)c1ccc2c(c1)C1C(Cl)C(Sc3ccccc3[N+](=O)[O-])CC1C(c1ccccc1)N2 (stereo unspecified)	3.98µM*	-6.1%
CCC(=O)Nc1ccc(NC(=O)CSc2nc3cc4c(cc3cc2C)CCC4)cc1	25.1µM*	5.7%
c1ccc2c(c1)c1cccc3ccc4cccc2c4c31	15.8µM*	2.1%
Cc1cccc2nc(CSc3nc4ccc([N+](=O)[O-])cc4[nH]3)c(Br)n12	3.16µM*	-6.7%
Cc1nc2cc(C(=O)OCC(=O)Nc3cccc(Cl)c3)ccc2n1-c1ccccc1	25.1µM*	-7.3%
Nc1nc(CC(=O)O)cs1	-9.5%	7.5%
COc1ccccc1NS(=O)(=O)c1ccc(C)c(NC(=O)c2ccc(S(=O)(=O)N3CCCCCC3)cc2)c1	31.6µM*	-1.2%
CC(C)C(=O)NC(c1ccco1)c1ccc2cccnc2c1O (stereo unspecified)	-8.1%	-0.1%
COc1ccc(CCNC(=O)NCc2noc3ccc(C)cc23)c(OC)c1	-19.2%	-1.3%
CNc1nc(-c2ccccc2)nc(-c2ccccc2)c1C#N	7.94µM*	-2.0%
Oc1c(C(O)(c2ccccc2)c2ccc3ccccc3c2O)ccc2ccccc12	?	-2.2%
CCCCOc1ccc(Cn2c(=O)sc3ccccc32)cc1OC	-4.7%	-7.9%
COC(=O)c1c(NC(=O)C2c3ccccc3Oc3ccccc32)sc2c1CCC(C)C2 (stereo unspecified)	-23.2%	-3.1%
CC(=O)O[C@H]1CC[C@H]2[C@@H]3CCC4=C[C@@H](C5SCCS5)[C@H](OC(C)=O)C[C@]4(C)[C@H]3CC[C@@]12C	-7.6%	-3.1%
CCOc1ccccc1NC(=O)CN1C(=O)CC(c2ccco2)Sc2ccccc21 (stereo unspecified)	-16.1%	-9.7%
CNC(=O)Oc1ccc2c(c1)C1(C)CCN(C)C1N2C (stereo unspecified)	-0.3%	0.8%
COc1ccc(C(=O)Nc2ccc(NC(=O)c3cccs3)cc2)cc1Cl	7.94µM*	3.1%
Cc1ccc(C)c2sc(NC(=O)c3ccc(N4C(=O)CCC4=O)cc3)nc12	20µM*	1.7%
O=C(Oc1ccc(/C=N/NC(=O)c2ccccc2O)cc1)c1ccccc1	-18.2%	-9.6%
Cc1cc(C)n(-c2nc3cc(Cl)ccc3nc2N2CCN(c3cccc(C)c3C)CC2)n1	2.4%	-1.8%
SMILES	Cruzain noTriton	Cruzain Triton
CCN(CCCNC(=O)c1nn(-c2ccc(OC)c(Cl)c2)c(=O)c2c1c1ccccc1n2C)c1ccccc1	?	-0.4%
O=C(NCc1ccc(F)cc1Cl)c1ccc(CSCc2ccccc2Cl)o1	6.0%	-0.1%
Cc1cccc(NC(=O)CN2C(=O)S/C(=C\C(=O)Nc3ccc(Cl)cc3)C2=O)c1	12.6µM*	-1.1%
CCC(C(=O)NCCc1ccc(Cl)cc1)n1ccc2cc(S(=O)(=O)N3CCCCC3)ccc21 (stereo unspecified)	0.2%	-4.3%
COc1ccccc1CNC(=O)CSc1nc(=O)[nH]c2c1CCC2	2.8%	-1.4%
C/C(CC(=O)Nc1ccc(OCc2ccccc2)cc1)=N\NC(=O)C(=O)Nc1cccc(C)c1	31.6µM*	-2.1%
COc1ccccc1N1CCN(S(=O)(=O)c2c(C)sc3ncn(CC(=O)N(C)c4ccc(Cl)cc4)c(=O)c23)CC1	?	-2.8%
c1cc2ccc3cccc4ccc(c1)c2c34	-13.4%	-0.6%
O=C(NCCN1C(=O)S/C(=C\c2ccc(Cl)c(Cl)c2)C1=O)c1ccc2c(c1)C(=O)N(Cc1ccncc1)C2=O	12.6µM*	-8.5%
Cc1cc(F)ccc1NC(=O)Cn1c(=O)ccc2cc(S(=O)(=O)N3CCC(C)CC3)ccc21	-7.4%	-2.8%
Cc1cccc(CSc2cn(CC(=O)N3CCCC3)c3ccccc23)c1	?	-9.6%
CC1=C(C(=O)Nc2ccccc2)C(c2cccn2C)n2ncnc2N1 (stereo unspecified)	-8.4%	-1.3%
COc1ccccc1NC(=O)C(=O)N/N=C(\C)CC(=O)Nc1ccc(OCc2ccccc2)cc1	-4.1%	-2.3%
CCOc1ccc(S(=O)(=O)Nc2ccccc2C(=O)NCc2ccco2)cc1	6.2%	-11.6%
Oc1ccccc1C1Nc2cccc3cccc(c23)N1	-19.4%	-9.8%
O=C(Cc1cccs1)Nc1c(C(=O)Nc2ccc(F)cc2)oc2ccccc12	4.6%	-0.9%
COc1ccc(CCC(=O)N2CCc3c([nH]c4ccccc34)C2c2ccc(F)cc2)cc1 (stereo unspecified)	?	-0.3%
O=C(Nc1ccc(Br)cc1)c1ccc(N2C(=O)C3CC=C(Cl)CC3C2=O)cc1 (stereo unspecified)	20µM*	-3.7%
O=C1CCCc2cc(S(=O)(=O)N3CCCC(C(=O)Nc4ccc(F)c(Cl)c4)C3)ccc2N1 (stereo unspecified)	?	-9.6%
COc1cc(/C=C/C(=O)c2ccc(NS(=O)(=O)c3ccc(C)cc3)cc2)cc(OC)c1O	?	-6.0%
O=C(N=Nc1c(O)n(Cc2ccccc2)c2ccccc12)c1ccc(O)cc1	?	-2.7%
COc1ccc(OC)c(C(=O)CN2CCN(S(=O)(=O)c3ccc(Br)cc3)CC2)c1	25.1µM*	1.9%
Cc1ccc2c(CC(=O)Nc3c(C(=O)Nc4cccc(Cl)c4)oc4ccccc34)coc2c1C	?	-2.1%
COc1ccccc1-c1cc(C(=O)N/N=C/c2cccs2)c2ccccc2n1	-12.5%	-9.8%
COc1ccccc1NC(=O)c1ccc(CN2C(=O)C(C)=C(c3ccc(C)c(C)c3)S2(=O)=O)cc1	31.6µM*	-3.8%
SMILES	Cruzain noTriton	Cruzain Triton
COc1cc(/C=N/NC(=O)COc2c(C)cc([N+](=O)[O-])cc2C)ccc1OC(=O)c1ccccc1	25.1µM*	-4.7%
Cc1ccccc1NC(=O)N1CCc2cc(S(=O)(=O)N3CCC(C)CC3)ccc21	12.8%	-0.4%
Cc1ccccc1NC(=O)CN1C(=O)CCn2nc(-c3cccn3C)cc21	?	-0.1%
Cc1ccc2c(c1)c1c3n2CCN(C(=O)c2ccc(C(F)(F)F)cc2)C3CCC1 (stereo unspecified)	-14.4%	1.5%
CC(=O)Nc1ccc(S(=O)(=O)NNC(=O)c2cc3c4ccccc4n(C)c3s2)cc1	-20.2%	22.4µM*
CCC(C)(C)C1CCc2c(sc(NC(=O)C3c4ccccc4Oc4ccccc43)c2C(N)=O)C1 (stereo unspecified)	-1.7%	-1.7%
O=C(CSCc1ccc(F)cc1)N1CCc2c([nH]c3ccccc23)C1c1ccccc1 (stereo unspecified)	-79.6%	4.4%
C[C@@]12Cc3cnc(-c4ccccc4)nc3C[C@@H]1CC[C@@H]1[C@H]3CC[C@@](C)(O)[C@]3(C)CC[C@@H]12	-2.2%	-3.1%
COc1ccc(NC(=O)COC(=O)C(CC(C)C)N2C(=O)C3CC=CCC3C2=O)cc1Cl (stereo unspecified)	10µM*	7.08µM*
Cc1ccc(-c2cc3nc(-c4ccc(Br)cc4)cc(N)n3n2)cc1	31.6µM*	4.7%
CCOc1ccccc1NC1(c2ccccc2)C(=O)c2ccccc2C1=O	?	-6.1%
Cc1ccc(NC(=O)Cn2c(O)c(N=NC(=O)c3cc4ccccc4cc3O)c3ccccc32)cc1	10µM*	-9.2%
CCOC(=O)c1c(NC(=O)Nc2ccc(Cl)cc2)sc(C)c1C	25.1µM*	-0.8%
O=C(CNC(=O)c1ccccc1F)OCC(=O)N1CCCCC1	?	15.8µM*

Assay outcomes: PubChem, National Center for Advancing Translational Sciences (NCATS)
